Assay [1] is described as follows: qHTS assay for small molecules that induce genotoxicity in human embryonic kidney cells expressing luciferase-tagged ATAD5 (AID 651632). Further: on the % scale 0 is the no-effect control and ±100 the full control effect; nearly all actives have a fitted effect of over 15% in size. In short, it runs like this: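 HEK293T cells carrying luciferase-tagged ATAD5 were given compound or DMSO vehicle and incubated 16 hr at 37C, 5% CO2. Luciferase activity was read after 30 min at room temperature with Amplite; a rise signals genotoxic stress.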
On the technique in general: Quantitative high-throughput screening tests each substance at several concentrations.

Assay [2] is described as follows: qHTS assay for small molecules that induce genotoxicity in human embryonic kidney cells expressing luciferase-tagged ATAD5 - cell viability (AID 651634; calls by dose curve; further: on the % scale 0 is the no-effect control and ±100 the full control effect; nearly all actives have a fitted effect of over 25% in size). Put shortly:
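HEK293T cells carrying luciferase-tagged ATAD5, 2,000 cells/well, exposed to compound for 15.5 hr at 37C. Viability read as live-cell protease activity by CellTiter-Fluor fluorescence after 30 min at 37C.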

Assay [3] in a line: qHTS assay for small molecule disruptors of the mitochondrial membrane potential - cell viability (AID 720634; calls by dose curve;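 further: human HepG2 liver cancer cells; on the % scale 0 is the no-effect control and ±100 the full control effect; nearly all actives have a fitted effect of over 20% in size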). In short, it runs like this: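 HepG2 cells, 2,000 per well, attached overnight, then treated 1 hr at 37 C, 5% CO2. Viability read as ATP by CellTiter-Glo luminescence after 30 min at room temperature. Read in the same wells as the m-MPI membrane-potential dye assay.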

Assay [4] is described as follows: qHTS assay to test for compound auto fluorescence at 590 nm (red) in HepG2 cells (AID 720674). Further: on the % scale 0 is the no-effect control and ±100 the full control effect. In short, it runs like this: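 We screened compounds on adherent HepG2 cells, incubating them for an hour at 37 C in 5% CO2 before reading emission at 590 nm under 540 nm excitation; values reflect equivalence to Rose Bengal sodium fluorescence.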
Assay [5] in a line: qHTS assay to test for compound auto fluorescence at 535 nm (green) in HepG2 cells (AID 720675). Further: on the % scale 0 is the no-effect control and ±100 the full control effect.
Assay [6] is described as follows: qHTS assay to test for compound auto fluorescence at 460 nm (blue) in HEK293 cells (AID 720678). Further: on the % scale 0 is the no-effect control and ±100 the full control effect. In short, it runs like this:
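Triamterene serves as the blue fluorophore standard. Compound signal at 405/460 nm is read in HEK293 wells (2,000 cells, 10% dialyzed FBS) after overnight treatment at 37C.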

A short description of assay [7]: qHTS assay to test for compound auto fluorescence at 590 nm (red) in HEK293 cells (AID 720679). Further: on the % scale 0 is the no-effect control and ±100 the full control effect. In short, it runs like this:
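We plated HEK293 cells in 10% dialyzed FBS medium, let them adhere for 4-5 hr, then added 23 nL compound. Overnight at 37C and 5% CO2 preceded fluorescence measurement at 540/590nm.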

Assay [8] in a line: qHTS assay to test for compound auto fluorescence at 535 nm (green) in HEK293 cells (AID 720680). Further: on the % scale 0 is the no-effect control and ±100 the full control effect.
Assay [9] is described as follows: qHTS assay to test for compound auto fluorescence at 460 nm (blue) in HEK293 cell free culture (AID 720681). Further: on the % scale 0 is the no-effect control and ±100 the full control effect. Put shortly: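 Blue fluorescence (Ex 405/Em 460 nm, triamterene-equivalent) was read immediately after pin transfer of compound or DMSO into medium (DMEM, 10% FBS) without cells.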
Assay [10] can be described thus: qHTS assay to test for compound auto fluorescence at 535 nm (green) in HEK293 cell free culture (AID 720682). Further: on the % scale 0 is the no-effect control and ±100 the full control effect. Put shortly: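 Measurement is a direct plate read of green fluorescence (485 nm in, 535 nm out) after compound addition to serum-supplemented DMEM lacking cells, with fluorescein used to express intensities.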
Assay [11] is described as follows: qHTS assay to test for compound auto fluorescence at 590 nm (red) in HEK293 cell free culture (AID 720683). Further: on the % scale 0 is the no-effect control and ±100 the full control effect. Put shortly:
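Red-channel autofluorescence of compounds in culture medium (DMEM, 10% FBS), no cells, measured at 540/590 nm. Rose Bengal sodium is the reference fluorophore for equivalence.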

Assay [12] can be described thus: qHTS assay to test for compound auto fluorescence at 590 nm (red) in HepG2 cell free culture (AID 720684). Further: on the % scale 0 is the no-effect control and ±100 the full control effect. In short, it runs like this: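 Steps: dispense MEM/10% FBS medium, no cells; pin compound or DMSO vehicle; read red channel, Ex/Em 540/590 nm. Output given as Rose Bengal sodium equivalents.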
Assay [13] can be described thus: qHTS assay to test for compound auto fluorescence at 460 nm (blue) in HepG2 cell free culture (AID 720685). Further: on the % scale 0 is the no-effect control and ±100 the full control effect. Put shortly:
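Compound (23 nL) or DMSO pinned into cell-free MEM with 10% FBS; blue fluorescence read at 405/460 nm excitation/emission, expressed as auto-fluorescence equivalency to triamterene.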

The nature of assay [14]: qHTS assay to test for compound auto fluorescence at 535 nm (green) in HepG2 cell free culture (AID 720686). Further: on the % scale 0 is the no-effect control and ±100 the full control effect.
The nature of assay [15]: qHTS assay to test for compound auto fluorescence at 460 nm (blue) in HepG2 cells (AID 720687). Further: on the % scale 0 is the no-effect control and ±100 the full control effect. Put shortly: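 Blue-channel autofluorescence (Ex/Em 405/460 nm, triamterene-equivalent) was measured after 1 hr compound exposure at 37 C, 5% CO2. Cells were HepG2, plated overnight at 37 C in MEM plus 10% FBS.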
The nature of assay [16]: qHTS assay for small molecule agonists of the p53 signaling pathway - cell viability (AID 651633; calls by dose curve;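 further: p53RE-bla HCT reporter cells with a stable beta-lactamase p53 reporter; on the % scale 0 is the no-effect control and ±100 the full control effect; nearly all actives have a fitted effect of over 30% in size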). In short, it runs like this: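 Viability counter-read: CellTiter-Glo luminescence (30 min, room temperature) in the same p53RE-bla plates. These plates had been exposed to compounds for 16 h at 37 C.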
The nature of assay [17]: qHTS assay for small molecule disruptors of the mitochondrial membrane potential (AID 720635). Further: potency means the concentration at half of the fitted maximal effect. Put shortly: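 Mitochondrial membrane potential tracked with Mito-MPS dye, red aggregates (ex 540/em 590 nm) against green monomers (ex 490/em 535 nm). Compound treatment 1 hr at 37C, dye 30 min in HepG2.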
The target in assay [18] is Glucocorticoid receptor (Homo sapiens) (UniProt P04150). Nature of the assay: qHTS assay to identify small molecule agonists of the glucocorticoid receptor (GR) signaling pathway (AID 720691; active means well fitted activation curve with a large enough effect in the signal ratio in the repeat runs, not every such curve was filed as active; the % refers to the signal ratio; further: on the % scale 0 is the no-effect control and ±100 the full control effect). The following applies: GR-bla HeLa, beta-lactamase reporter ratio, 18 h; activation: at 62.4 µM (top of the series) unless noted. In short, it runs like this:
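GR-bla HeLa cells carrying a GRE-driven beta-lactamase reporter, exposed to compounds for 18 h at 37 C. Reporter activation read as fluorescence after 2 h with LiveBLAzer B/G FRET substrate at room temperature.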

Assay [19] has the same target. Nature of the assay: qHTS assay to identify small molecule antagonists of the glucocorticoid receptor (GR) signaling pathway (AID 720692; active means well fitted inhibition curve with a large enough effect in the signal ratio in the repeat runs, not every such curve was filed as active; the % refers to the signal ratio; further: on the % scale 0 is the no-effect control and ±100 the full control effect). In short, it runs like this: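 GR-bla HeLa cells carrying a GRE-driven beta-lactamase reporter received compound after 4 h plating, then dexamethasone (5 nM final). After 18 h at 37C, the FRET substrate was loaded for 2 h at room temperature and fluorescence read.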

Unmarked numbers belong to inactive results. Inconclusive results are not listed. Calls of active or inactive are those of the source. Unless noted, the call rests on the fitted dose curve; in most records, active means well fitted curve in the direction sought with a large enough effect in the repeat runs; inconclusive means weak or mixed curves; inactive means no such curve, though single readings can be large; an effect the other way counts as inactive or inconclusive.

Sequence of Glucocorticoid receptor (Homo sapiens) (P04150 whole entry, looked up): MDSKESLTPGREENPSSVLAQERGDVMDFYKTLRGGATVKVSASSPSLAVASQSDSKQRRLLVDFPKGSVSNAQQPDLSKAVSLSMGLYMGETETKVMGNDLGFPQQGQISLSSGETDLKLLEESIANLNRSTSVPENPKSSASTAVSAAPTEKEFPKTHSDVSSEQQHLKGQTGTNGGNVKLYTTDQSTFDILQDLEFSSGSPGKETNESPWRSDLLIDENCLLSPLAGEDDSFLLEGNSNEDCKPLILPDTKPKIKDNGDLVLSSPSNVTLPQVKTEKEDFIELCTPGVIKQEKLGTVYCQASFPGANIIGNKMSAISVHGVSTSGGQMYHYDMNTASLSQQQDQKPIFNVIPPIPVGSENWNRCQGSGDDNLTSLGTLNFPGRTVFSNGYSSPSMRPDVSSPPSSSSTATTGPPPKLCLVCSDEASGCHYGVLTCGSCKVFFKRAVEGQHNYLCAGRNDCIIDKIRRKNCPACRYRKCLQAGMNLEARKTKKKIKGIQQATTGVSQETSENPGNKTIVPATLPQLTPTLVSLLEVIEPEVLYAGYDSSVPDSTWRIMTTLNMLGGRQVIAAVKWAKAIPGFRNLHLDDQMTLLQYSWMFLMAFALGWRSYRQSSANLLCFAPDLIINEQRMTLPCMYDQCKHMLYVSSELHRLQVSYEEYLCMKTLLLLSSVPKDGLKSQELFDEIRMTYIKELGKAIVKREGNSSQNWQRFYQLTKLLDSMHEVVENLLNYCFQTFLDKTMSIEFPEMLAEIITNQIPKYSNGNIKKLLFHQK

On to `CN(C)CCCN1c2ccccc2Sc2ccccc21`, for which the Potency result in [1], in assay [2] and in [3] was “inactive” each time. The fluorescence, relative to Rose Bengal in assay [4] was 0.23% [at 18.6 µM]. In addition, the values for the fluorescence, % of fluorescein control in assay [5] and in assay [14] were -0.18% [at 18.6 µM] and 0.134% [at 18.6 µM], respectively. Moreover, the fluorescence, % of triamterene in [6] was 0.0346% [at 18.6 µM]. For the same compound, the fluorescence, % of fluorescent control in assay [7] was -0.0069% [at 18.6 µM]; in [9] it was -0.0313% [at 18.6 µM]; in assay [11], 0.0444% [at 18.6 µM]; in assay [13], 0.0019% [at 18.6 µM]; in assay [15], -0.0716% [at 18.6 µM]. Moreover, in assay [8], the fluorescence, % of fluorescein is -0.0365% [at 18.6 µM]. Moreover, the activity change in [10] was -0.0157% [at 18.6 µM]. For the same compound, the fluorescence, % of Rose Bengal in [12] was -0.194% [at 18.6 µM].

With `Cc1cccc(Nc2ccccc2)c1`, the Potency result in assay [16], in assay [2], in assay [3], in [4], in [5] and in assay [7] was “inactive” in each case. For the same compound, the Potency result in assay [11], in [12] and in assay [14] was “inactive” each time. Also, in [17], the Potency was 43.3 µM (active). Also, the call in assay [6], in assay [8], in [9], in [10], in assay [13] and in [15] was inactive.

For `COc1cc(Cl)c(OC)cc1N`, the Potency result in assay [2], in [3], in assay [4], in assay [5], in assay [7] and in assay [12] was “inactive” in each case. The Potency entry in assay [14] and in assay [18] was “inactive” each time. Further, the compound was called inactive in assay [6], in [8], in [9], in assay [10] and in assay [15].

For `COc1cc(Cl)ccc1Oc1ccc(Cl)cc1Cl`, the Potency entry in assay [1], in assay [2], in assay [4], in assay [5], in [7] and in [11] was “inactive” each time. The Potency result in assay [12], in assay [14] and in assay [18] was “inactive” throughout. Also, the Potency in assay [17] was 23.6 µM (active). The call in [6], in assay [8], in assay [9], in [10], in [13] and in [15] was inactive.

Regarding `CCCCCCCCCCO[C@@H]1O[C@H](CO)[C@@H](O)[C@H](O)[C@H]1O`, the Potency result in [1], in assay [2], in assay [3], in assay [4], in [5] and in assay [7] was “inactive” each time. The Potency entry in assay [11], in assay [12] and in assay [14] was “inactive” each time. Moreover, the result in assay [6], in assay [8], in assay [9], in [10], in assay [13] and in assay [15] was inactive.

With `C=CCOc1ccccc1OCC(O)CNC(C)C` (stereo not drawn), the Potency entry in assay [1], in assay [2] and in assay [3] was “inactive” throughout. In assay [4], the fluorescence, relative to Rose Bengal is -0.0179% [at 18.6 µM]. In addition, the fluorescence, % of fluorescein control in assay [5] is 0.095% [at 18.6 µM]. In assay [6], the fluorescence, % of triamterene was 0.0129% [at 18.6 µM]. Also, the fluorescence, % of fluorescent control in assay [7] was 0.157% [at 18.6 µM]; in [9], 0.179% [at 18.6 µM]; in [13], -0.0059% [at 18.6 µM]; in [15], -0.0332% [at 18.6 µM]. For the same compound, the fluorescence, % of fluorescein in assay [8] was -0.0095% [at 18.6 µM]. In addition, the activity change in assay [10] was -0.0456% [at 18.6 µM]. The fluorescence, % of Rose Bengal in [12] was 0.264% [at 18.6 µM].

With `CNCCCCOc1ccccc1Cc1ccccc1`, the Potency entry in [1], in assay [2], in assay [3], in assay [4], in assay [5] and in assay [7] was “inactive” in each case. Besides, the Potency entry in assay [12], in assay [14] and in assay [18] was “inactive” each time. The call in [6], in [8], in assay [9], in assay [10], in assay [13] and in assay [15] was inactive.

Take `Clc1ccc2c(c1)CCc1cccnc1C2=C1CCNCC1`: the Potency entry in [1], in [3], in [4], in assay [5], in assay [7] and in assay [11] was “inactive” each time. The Potency entry in [12], in [14] and in [18] was “inactive” each time. Moreover, the compound was called inactive in assay [6], in assay [8], in assay [9], in assay [10] and in [15].

Take `CCCCCCCCCCCCCCOS(=O)(=O)O`: the Potency entry in [1], in assay [2], in assay [3], in assay [4], in [5] and in assay [7] was “inactive” throughout. The Potency result in [11], in [12], in assay [14] and in [19] was “inactive” throughout. In addition, the call in assay [6], in [8], in assay [9], in assay [10], in assay [13] and in assay [15] was inactive.

The record behind these values is PubChem BioAssay (Tox21).
